Screens (PubChem BioAssay)
In the library only some 27% were active in any assay of this set; here they are far more common.
Cav32 inh: Cav3.2 calcium influx blockers – cell-based, Fluo-4 calcium fluorescence, FDSS, MLSMR library, primary screen; B-score at 10 µM; Voltage-dependent T-type calcium channel subunit alpha-1H (Homo sapiens), O95180; 4% of 100,000 active; AID 449739, 2010; Cav3.2-expressing cells; stronger effect = lower value;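 active = single-dose well whose peak fluorescence ratio is a statistical outlier from its plate by either plate-standardised score or position-corrected B-score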
CYP2C19 inh: blockers of cytochrome P450 2C19 activity – biochemical, luminescence, ADME assay, primary screen; P33261; CYP2C19 Supersomes, luciferin-H EGE luminescence, 30 min; inhibition, % at 5 µM; 21% of 96,000 active;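 active = CYP2C19 inhibition above a set limit at 5 µM in the primary screen, cut at about 50% in these data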;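 note: plate controls were negative control wells for no effect and 2.5 mM tranylcypromine positive control for full effect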
Target sequence (P33261 whole entry, looked up): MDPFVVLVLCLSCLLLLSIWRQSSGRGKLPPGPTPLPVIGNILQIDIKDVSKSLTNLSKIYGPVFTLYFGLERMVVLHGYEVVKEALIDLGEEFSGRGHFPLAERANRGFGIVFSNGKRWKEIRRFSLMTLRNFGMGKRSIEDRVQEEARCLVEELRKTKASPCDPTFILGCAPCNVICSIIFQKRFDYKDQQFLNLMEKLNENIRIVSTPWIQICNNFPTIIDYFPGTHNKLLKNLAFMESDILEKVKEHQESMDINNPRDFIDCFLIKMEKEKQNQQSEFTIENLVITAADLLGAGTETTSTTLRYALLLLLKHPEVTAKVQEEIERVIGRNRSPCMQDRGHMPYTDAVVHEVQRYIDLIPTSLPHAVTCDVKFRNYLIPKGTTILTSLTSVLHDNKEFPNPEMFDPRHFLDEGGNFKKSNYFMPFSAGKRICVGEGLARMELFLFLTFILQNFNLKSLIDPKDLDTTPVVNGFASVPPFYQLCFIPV
PTK2B oligo ant: antagonists of Pyk2 self-association, primary screen, Q293 cells, FERM NanoBiT luminescence, HTS. stronger effect = lower value. 0.83% of 99,000 active. z-score (the deposit names both 25 µM and 10 µM). Protein-tyrosine kinase 2-beta (Homo sapiens), Q14289. AID 1347419, 2020;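 active = Z-score of -3 or lower, scaled per plate to the spread of control and sample wells; inactive = z-score above -3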;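 note: negative z-score means lost luminescence so less FERM oligomerization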
CYP2C9 act: human CYP2C9 activators, primary screen, biochemical, luminescence. Cytochrome P450 2C9 (Homo sapiens), P11712. recombinant CYP2C9, luciferin-H conversion; stronger effect = higher value; factor 1 = untreated enzyme, 0 = blocked. activation factor at 5 µM. 1.4% of 96,000 active. AID 1024, 2008;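 active = activation factor of 2 or more for CYP2C9 at a 5 µM dose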;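 note: 0 = sulfaphenazole-blocked wells and 1 = vehicle-only wells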
CYP2C19 act: human CYP2C19 activators, primary screen, biochemical, luminescence | Cytochrome P450 2C19 (Homo sapiens), P33261 | recombinant CYP2C19, luciferin-H EGE luminescence; stronger effect = higher value; 0 = fully inhibited enzyme, 1 = untreated enzyme | activation factor at 5 µM | 96,000 tested, under 10 active | AID 1025, 2008;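 active = activation factor of at least 2 at 5 µM in the primary screen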;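 note: 0 = wells with 2.5 mM tranylcypromine and 1 = vehicle-only wells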
CYP2C9 inhib: blockers of cytochrome P450 2C9 activity – biochemical, luminescence, ADME assay, primary screen; inhibition, % at 5 µM; P11712; AID 777, 2007; 20% of 96,000 active; CYP2C9 Supersomes, luciferin-H conversion;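 active = blocking of liver enzyme CYP2C9 beyond about 50% at 5 µM, limit read from the data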
Starred values were filed as active, the others as inactive.

Screening O=C(NCCO[N+](=O)[O-])c1cccnc1 returned Cav32 inh 0.083.
Screening Cc1ccc(-c2nc(CS(=O)CC(=O)NCc3ccc(Cl)cc3)c(C)o2)cc1 (stereo unspecified) returned Cav32 inh -6*, CYP2C19 inh 30, CYP2C9 act 0.7, CYP2C19 act 0.7 and CYP2C9 inhib 32.
O=C(COc1ccccc1)Nc1cccc2nsnc12 was read as Cav32 inh -1.4, CYP2C19 inh 53*, PTK2B oligo ant 0.84, CYP2C9 act 0.8, CYP2C19 act 0.5 and CYP2C9 inhib 22.
`CCC(=O)Nc1nc(C)c(-c2csc(Nc3ccc(S(=O)(=O)Nc4cc(C)on4)cc3)n2)s1` gave Cav32 inh 0.053, CYP2C19 inh -2, CYP2C9 act 0.7, CYP2C19 act 1 and CYP2C9 inhib 33.
O=C(CSc1nnc(Cc2ccccc2)o1)N1CCCc2ccccc21 was read as Cav32 inh -3.9*, CYP2C19 inh 42, PTK2B oligo ant 0.22, CYP2C9 act 0.9, CYP2C19 act 0.6 and CYP2C9 inhib 13.
For COc1cccc(CNc2nn[nH]n2)c1OC the results were Cav32 inh 0.18, CYP2C19 inh 13, PTK2B oligo ant 2.7, CYP2C9 act 1.1, CYP2C19 act 0.9 and CYP2C9 inhib -11.
`CCOC(=O)c1[nH]c(C)c(C(=O)OCC)c1C` gave Cav32 inh -0.42, CYP2C19 inh 84*, CYP2C9 act 0.2, CYP2C19 act 0.2 and CYP2C9 inhib 75*.
`COc1ccc(-n2nnnc2-c2ccccc2)cc1` gave Cav32 inh -0.099, CYP2C19 inh 76*, PTK2B oligo ant -0.43, CYP2C9 act 0.6, CYP2C19 act 0.2 and CYP2C9 inhib 35.
Screening Cc1[nH]c2ccccc2c1SCC(=O)O returned Cav32 inh 0.052 and PTK2B oligo ant 0.56.
For CCOC(=O)C1CCN(S(=O)(=O)Cc2ccccc2)C1=O (stereo unspecified) the results were Cav32 inh 0.69, CYP2C19 inh 77*, PTK2B oligo ant -0.43, CYP2C9 act 0.9, CYP2C19 act 0.2 and CYP2C9 inhib 6.
`CCOC(=O)N1CCC(NC(=O)c2cc(C(=O)NCC(OC)OC)ccc2CO)CC1` gave Cav32 inh 0.25, CYP2C19 inh -4, PTK2B oligo ant 0.82, CYP2C9 act 1, CYP2C19 act 1 and CYP2C9 inhib -2.
O=C(CSc1nnc(NCc2ccccc2)s1)c1ccco1 was read as CYP2C19 inh 62*, PTK2B oligo ant 0.64, CYP2C9 act 0.2, CYP2C19 act 0.4 and CYP2C9 inhib 81*.
For N#CC1=C(N)OC2=C(C(=O)CCC2)C1C1C=CCCC1 (stereo unspecified) the results were CYP2C19 inh 84*, PTK2B oligo ant -0.25, CYP2C9 act 0.3, CYP2C19 act 0.2 and CYP2C9 inhib 73*.
`CCOC(=O)NC(NCc1ccccc1Cl)(C(F)(F)F)C(F)(F)F` gave Cav32 inh -1.9, CYP2C19 inh 58*, PTK2B oligo ant -0.02, CYP2C9 act 0.8, CYP2C19 act 0.4 and CYP2C9 inhib 21.
For CCC(=O)c1cn(CC(=O)NCc2cccnc2)c2ccccc12 the results were Cav32 inh 0.39, CYP2C19 inh 86*, PTK2B oligo ant 0.11, CYP2C9 act 0.1, CYP2C19 act 0.1 and CYP2C9 inhib 91*.
Screening CCOc1ccc2nc(SCC#N)c(C#N)cc2c1 returned Cav32 inh 0.52, CYP2C19 inh 11, PTK2B oligo ant 0.01, CYP2C9 act 0.3, CYP2C19 act 0.9 and CYP2C9 inhib 67*.
`O=S(=O)(NCc1ccncc1)c1ccccc1` gave Cav32 inh -0.053, CYP2C19 inh 91*, PTK2B oligo ant 0.51, CYP2C9 act 0.7, CYP2C19 act 0.1 and CYP2C9 inhib 33.
`Cc1cccc(-c2nc3ccccc3c3nncn23)c1` gave Cav32 inh 0.94, CYP2C19 inh 54*, PTK2B oligo ant -1.8, CYP2C9 act 0.8, CYP2C19 act 0.5 and CYP2C9 inhib 16.
For CCCCCn1c(N2CCOCC2)nc2c1c(=O)n(CC(N)=O)c(=O)n2C the results were Cav32 inh -0.14, CYP2C19 inh -11, PTK2B oligo ant 0.07, CYP2C9 act 1.1, CYP2C19 act 1.1 and CYP2C9 inhib -8.
Clc1nnc(N/N=C/c2ccccc2)c2ccccc12 was read as Cav32 inh -0.51, CYP2C19 inh -2, PTK2B oligo ant -0.45, CYP2C9 act 0.9, CYP2C19 act 1 and CYP2C9 inhib 5.
O=C(O)c1ccc2cccc(Cl)c2c1O was read as CYP2C19 inh -11, PTK2B oligo ant -1.7, CYP2C9 act 1, CYP2C19 act 1.1 and CYP2C9 inhib -5.
`CCCCCn1c(C(Cc2ccccc2)NC(C)=O)nc2ccccc21` (stereo unspecified) gave Cav32 inh -0.31, CYP2C19 inh 74*, CYP2C9 act 0.8, CYP2C19 act 0.3 and CYP2C9 inhib 23.
Screening CSc1ccc(C(=S)N2CCN(CCO)CC2)cc1 returned CYP2C19 inh 39, PTK2B oligo ant -0.07, CYP2C9 act 1.1, CYP2C19 act 0.6 and CYP2C9 inhib -6.
O=C1CC(c2ccc(F)c(Br)c2)C2=C(CCCC2=O)N1 (stereo unspecified) was read as Cav32 inh 0.63, CYP2C19 inh 69*, PTK2B oligo ant -0.14, CYP2C9 act 0.7, CYP2C19 act 0.3 and CYP2C9 inhib 29.
CCCCOc1ccccc1NC(=O)Cn1c(-c2nonc2N)nc2ccccc21 was read as Cav32 inh -4.2*, CYP2C19 inh 33, PTK2B oligo ant 1.1, CYP2C9 act 0.3, CYP2C19 act 0.7 and CYP2C9 inhib 70*.
CCCCNC(=O)Cc1cc(=O)[nH]c(=O)[nH]1 was read as Cav32 inh 0.22.
`CC(C)n1c(=S)[nH]c2c1c(=O)[nH]c(=O)n2C` gave Cav32 inh -0.27, CYP2C19 inh 4, PTK2B oligo ant 0.37, CYP2C9 act 0.9, CYP2C19 act 1 and CYP2C9 inhib 9.
